Hit rate of the full screen: of about 39,000 compounds, about 3,300 (8.5%) were called active. The full list was thinned out, with actives kept by preference.

In the assay the test system is HepG2. The assay can be described thus: cytotoxicity call (relative viability < 0.9). To be noted: 10 µM.
Turning to `CCCC(=O)Nc1ccc(-c2nc3cc(C(C)C)ccc3o2)cc1`, the cytotoxicity call was “inactive”.
The same measure for `Cc1noc(C)c1S(=O)(=O)N(C)C[C@@H]1Oc2ccc(NC(=O)NC(C)C)cc2CC(=O)N([C@@H](C)CO)C[C@H]1C`: “inactive”; for `Cc1ccc(S(=O)(=O)Nc2ccc3c(c2)C(=O)N([C@@H](C)CO)C[C@H](C)[C@@H](CN(C)C(=O)Nc2ccc(F)cc2)OCCCC[C@@H](C)O3)cc1`: “inactive”.
The same measure for `O=C(O)CCCN=C1NC(=O)CC(=O)N1`: “inactive”; for `O=c1[nH]cnc2nc[nH]c12`: “inactive”.
For the compound `O=C(C[C@H]1C[C@@H]2c3cc(NC(=O)NC4CCCC4)ccc3O[C@@H]2[C@@H](CO)O1)NCc1ccc(Oc2ccccc2)cc1`, the cytotoxicity call was “inactive”.
The same measure for `C[C@@H]1CN([C@H](C)CO)C(=O)c2cc(NC(=O)Cc3ccccc3)ccc2O[C@H]1CN(C)S(=O)(=O)c1cccs1`: “inactive”.
Then `COCCOC(=O)N1C(=O)[C@@]2(c3ccccc31)[C@H](c1ccc(O)cc1)N1[C@H](c3ccccc3)[C@H](c3ccccc3)OC(=O)[C@H]1[C@@H]2C(=O)N1CCc2cc(OC)c(OC)cc2C1`, with “inactive”; and `Cc1ccc(S(=O)(=O)N(C)C[C@@H]2OCCCC[C@@H](C)Oc3ccc(NC(=O)Cc4ccccc4)cc3C(=O)N([C@@H](C)CO)C[C@@H]2C)cc1`, with “inactive”; and `COc1ccccc1CNC(=O)C[C@@H]1C[C@H]2c3cc(NS(=O)(=O)c4ccc(F)cc4)ccc3O[C@H]2[C@@H](CO)O1`, with “inactive”.
The same measure for `C[C@@H]1CN([C@@H](C)CO)C(=O)c2cc(NS(=O)(=O)c3ccc(F)cc3)ccc2O[C@@H]1CN(C)Cc1ccc(-c2ccccc2)cc1`: “active”; for `O=C(Nc1ccc([N+](=O)[O-])cc1Cl)c1cc(Cl)ccc1O`: “active”; for `CC1COC2=C1C(=O)C(=O)c1c2ccc2c1CCCC2(C)C` (stereo not given): “active”.
For the compound `C[C@@H]1CN([C@@H](C)CO)C(=O)c2cc(NC(=O)Nc3ccccc3)ccc2O[C@@H](C)CCCCO[C@@H]1CN(C)CC1CCCCC1`, the cytotoxicity call is “active”.
The same measure for `C[C@@H]1CN([C@H](C)CO)C(=O)c2c(c3ccccc3n2C)-c2ccccc2CO[C@H]1CN(C)C(=O)[C@H](C)c1ccccc1`: “inactive”; for `C[C@H]1CN([C@@H](C)CO)C(=O)Cc2cc(NC(=O)Cc3cn(C)c4ccccc34)ccc2O[C@@H]1CN(C)C(=O)Nc1ccc(C(F)(F)F)cc1`: “inactive”; for `Cc1ccc(S(=O)(=O)Nc2ccc3c(c2)C(=O)N([C@H](C)CO)C[C@@H](C)[C@@H](CN(C)Cc2ccc(C(F)(F)F)cc2)OCCCC[C@@H](C)O3)cc1`: “inactive”.
The same measure for `CC(C)NC(=O)N[C@H]1CC[C@H](CCN)O[C@H]1CO`: “inactive”; for `C[C@@H]1CN([C@H](C)CO)C(=O)Cc2cc(NC(=O)Nc3cccc4ccccc34)ccc2O[C@H]1CN(C)C(=O)Nc1cccc2ccccc12`: “inactive”; for `c1ccc2c(CSc3nc4ccccc4s3)cccc2c1`: “inactive”.
Then `Cc1noc(C)c1S(=O)(=O)Nc1ccc2c(c1)C(=O)N([C@@H](C)CO)C[C@@H](C)[C@@H](CN(C)Cc1ccc3c(c1)OCO3)O2`, with “inactive”; and `C[C@@H]1CN([C@H](C)CO)C(=O)c2cc(NC(=O)CCCN(C)C)ccc2O[C@@H](C)CCCCO[C@H]1CN(C)CC1CCCCC1`, with “inactive”.
Regarding `COc1ccc(NC(=O)N(C)C[C@H]2Oc3ccc(NS(=O)(=O)c4cn(C)cn4)cc3CC(=O)N([C@@H](C)CO)C[C@@H]2C)cc1`, the cytotoxicity call was “inactive”.
The same measure for `CCCNC(=O)Nc1ccc2c(c1)OC[C@@H](C)N(C(=O)C1CCOCC1)C[C@H](C)[C@@H](OC)CN(C)C2=O`: “inactive”; for `Cc1ccc(S(=O)(=O)N(C)C[C@H]2OCCCC[C@@H](C)Oc3ccc(NC(=O)Nc4c(C)noc4C)cc3C(=O)N([C@H](C)CO)C[C@@H]2C)cc1`: “inactive”.
Then `C[C@@H]1CN([C@@H](C)CO)C(=O)c2cc(NS(=O)(=O)c3ccc(F)cc3)ccc2O[C@H]1CN(C)Cc1ccc(-c2ccccc2)cc1`, with “inactive”; and `Cc1ccc(S(=O)(=O)Nc2cccc3c2O[C@@H](CN(C)S(=O)(=O)c2ccccc2)[C@H](C)CN([C@H](C)CO)C3=O)cc1`, with “inactive”.
For the compound `COc1ccc2c3c([nH]c2c1)[C@@H](CO)N(Cc1ccc(cc1)Cl)C[C@]13CCN(CC1)Cc1ccccc1`, the cytotoxicity call was “active”.
For `C[C@H]1CCCCO[C@H](CN(C)S(=O)(=O)c2cccs2)[C@@H](C)CN([C@@H](C)CO)C(=O)c2cc(NS(C)(=O)=O)ccc2O1`, the cytotoxicity call was “inactive”.
Then `C[C@@H]1CCCCO[C@H](CN(C)S(=O)(=O)c2ccccc2)[C@@H](C)CN([C@H](C)CO)C(=O)c2cc(NC(=O)Nc3ccc(C(F)(F)F)cc3)ccc2O1`, with “active”; and `COc1ccccc1C#Cc1ccc2c(c1)O[C@@H](CN(C)Cc1cccnc1)[C@@H](C)CN([C@@H](C)CO)S2(=O)=O`, with “active”; and `C[C@H]1CN([C@@H](C)CO)C(=O)Cc2cc(NC(=O)C3CCCCC3)ccc2O[C@@H]1CN(C)Cc1ccc(-c2ccccc2)cc1`, with “inactive”.
Then `NC(=O)C1CCOCC1`, with “inactive”; and `O=[N+]([O-])c1ccc(O)c2ncccc12`, with “active”.
Then `C[C@@H]1CN([C@H](C)CO)C(=O)c2cc(NC(=O)Nc3ccc(C(F)(F)F)cc3)ccc2O[C@@H]1CN(C)CC1CCCCC1`, with “active”; and `COc1ccc(S(=O)(=O)N(C)C[C@H]2Oc3ccc(NS(=O)(=O)c4c(C)noc4C)cc3C(=O)N([C@H](C)CO)C[C@H]2C)cc1`, with “inactive”.
Turning to `CCn1cc(C(=O)O)c(=O)c2ccc(C)nc21`, the cytotoxicity call is “inactive”.
Then `C[C@H]1CN([C@@H](C)CO)C(=O)c2cccc(NS(=O)(=O)c3ccc(Cl)cc3)c2O[C@H]1CN(C)Cc1ccc(Cl)c(Cl)c1`, with “inactive”.
Then `COc1ccccc1NC(=O)N(C)C[C@@H]1Oc2ncc(C#CCN(C)C)cc2C(=O)N([C@H](C)CO)C[C@@H]1C`, with “inactive”; and `COc1ccc([C@@H](NC(=O)C2CCN(CCOc3ccc(Cl)cc3Cl)CC2)c2ccco2)cc1`, with “inactive”; and `Cc1noc(C)c1S(=O)(=O)Nc1ccc2c(c1)C(=O)N([C@H](C)CO)C[C@@H](C)[C@@H](CN(C)Cc1ccc3c(c1)OCO3)O2`, with “inactive”.
Consider `CC(C)NC(=O)Nc1cccc2c1O[C@@H](CN(C)C(=O)NC1CCCCC1)[C@@H](C)CN([C@H](C)CO)C2=O`, for which the cytotoxicity call was “inactive”.
The same measure for `CCCN(C)C[C@@H]1OCCCC[C@@H](C)Oc2ccc(NC(=O)Nc3ccc(C(F)(F)F)cc3)cc2C(=O)N([C@H](C)CO)C[C@H]1C`: “inactive”.
As for `Cc1noc(C)c1NC(=O)Nc1ccc2c(c1)C(=O)N([C@H](C)CO)C[C@@H](C)[C@@H](CN(C)C(=O)Nc1ccc(C(F)(F)F)cc1)O2`, the cytotoxicity call was “inactive”.
The same measure for `COc1ccc(S(=O)(=O)N(C)C[C@@H]2OCCCC[C@H](C)Oc3ccc(NC(=O)NC4CCCCC4)cc3C(=O)N([C@H](C)CO)C[C@@H]2C)cc1`: “inactive”; for `Nc1nc(=O)c2ncn(CCC(CO)CO)c2[nH]1`: “inactive”.
Then `Cc1ccc(S(=O)(=O)N(C)C[C@H]2Oc3ccc(NS(C)(=O)=O)cc3CC(=O)N([C@H](C)CO)C[C@H]2C)cc1`, with “inactive”; and `COc1ccc(NC(=O)Nc2cccc3c2O[C@H](CN(C)C(=O)Nc2cccc4ccccc24)[C@H](C)CN([C@@H](C)CO)C3=O)cc1`, with “inactive”.
Then `C[C@@H]1CCCCO[C@@H](CN(C)S(=O)(=O)c2ccc(F)cc2)[C@H](C)CN([C@H](C)CO)C(=O)c2cc(NC(=O)Cc3ccccc3)ccc2O1`, with “inactive”; and `C[C@H](CO)N1C[C@H](C)[C@@H](CN(C)C(=O)Nc2ccc3c(c2)OCO3)Oc2c(NS(=O)(=O)c3cn(C)cn3)cccc2C1=O`, with “inactive”; and `C[C@@H]1CN([C@@H](C)CO)C(=O)c2cccc(NC(=O)c3nc4ccccc4s3)c2O[C@H]1CN(C)C(=O)Nc1ccc(F)cc1`, with “inactive”.
`C[C@@H]1CCCCO[C@H](CN(C)C(=O)Nc2cccc3ccccc23)[C@@H](C)CN([C@H](C)CO)C(=O)c2cc(NS(=O)(=O)c3ccccc3)ccc2O1`: the cytotoxicity call is “inactive”.
The same measure for `Cc1ccc(S(=O)(=O)N(C)C[C@@H]2OCCCC[C@H](C)Oc3ccc(NC(=O)Nc4ccccc4)cc3C(=O)N([C@H](C)CO)C[C@H]2C)cc1`: “inactive”; for `Nc1ccc(/C=C/C(=O)NCc2cc3cc(-c4ccc(C(=O)N5CCC(F)(F)CC5)cc4)cc(-c4ccc(F)cc4)c3o2)cn1`: “active”; for `COc1ccc(S(=O)(=O)Nc2ccc3c(c2)C(=O)N([C@@H](C)CO)C[C@@H](C)[C@@H](CN(C)Cc2ccc(Oc4ccccc4)cc2)O3)cc1`: “active”.
The same measure for `COc1cccc(NC(=O)N2C[C@H](O)COC[C@@H]3O[C@@H](CC(=O)NCc4ccccc4F)CC[C@H]32)c1`: “inactive”.
Take `C[C@H]1CN([C@@H](C)CO)C(=O)Cc2cc(NC(=O)Cn3cnnn3)ccc2O[C@@H]1CN(C)Cc1ccccc1`: the cytotoxicity call was “inactive”.
The same measure for `C[C@@H]1CN([C@H](C)CO)C(=O)c2cc(NC(=O)c3ccccc3)ccc2O[C@@H](C)CCCCO[C@H]1CN(C)S(=O)(=O)c1ccc(F)cc1`: “active”.
Regarding `COc1ccc(NC(=O)Nc2ccc3c(c2)C(=O)N([C@H](C)CO)C[C@@H](C)[C@@H](CN(C)S(=O)(=O)c2ccccc2)OCCCC[C@H](C)O3)cc1`, the cytotoxicity call was “inactive”.
The same measure for `CCc1ccc(-c2cc3c(=O)n(CC(=O)NCCN4CCOCC4)nc(C)n3n2)cc1`: “inactive”; for `O=C(Nc1ncc(SCCN2CCCC2)s1)[C@]1(c2ccc(S(=O)(=O)C3CC3)cc2)C[C@H]1C1CCCCC1`: “active”.
The same measure for `C[C@]12C(=O)N(CCC(=O)O)C(=O)[C@H]1[C@@H]1C=C[C@@H]2C1`: “inactive”; for `CCCN(CCC)S(=O)(=O)c1ccc(C(=O)N(c2cccc(SC)c2)[C@H]2OC(=O)c3ccccc32)cc1`: “inactive”.
Turning to `COC(=O)[C@@H](N)c1cccc(OC)c1`, the cytotoxicity call is “inactive”.
Then `COc1ccc(NC(=O)Nc2cccc3c2O[C@H](CN(C)Cc2ccc(C(=O)Nc4ccccc4N)cc2)[C@H](C)CN([C@@H](C)CO)C3=O)cc1`, with “inactive”; and `C[C@@H]1CN([C@H](C)CO)C(=O)c2cc(NS(=O)(=O)c3ccc(Cl)cc3)ccc2O[C@@H](C)CCCCO[C@@H]1CN(C)C(=O)c1ccncc1`, with “inactive”.

For the origin of these results see the antibiotic and cytotoxicity screens of Wong et al. (2023).
